Results taken from PubChem BioAssay AID2284378 (EPA ToxCast).
Records with an inconclusive call do not appear. Calls of active or inactive are those of the source. Rule for the calls: active = hit-call score of the fitted dose curve at least 0.9, where 1 is the maximum; inconclusive = response in the unintended direction; inactive = score below 0.9.

Tested on: frog Retinoid X Receptor beta (RXRb), gene 394278
Assay: ATG_frRXRb_EcoTox2: Attagene TRANS-FACTORIAL EcoTox-2 HepG2 Assay for frog Retinoid X Receptor beta (RXRb)
Protocol: ATG_EcoTox2 is a cell-based, multiplexed assay created by modifying the existing Attagene TRANS-FACTORIAL system to include a panel of nuclear receptors from some or all the following species: human (Homo sapiens), african clawed frog (Xenopus laevis), rainbow trout (Oncorhynchus mykiss), japanese medaka (Oryzias latipes), and zebrafish (Danio rerio). The ECOTOX2-FACTORIAL format uses HepG2, a human liver cell line, with measurements taken at 24 hours after chemical dosing in a 24-well plate. ATG_frRXRb_EcoTox2 is one of 29 assay components calculated in the ATG_EcoTox2 assay. It is designed to make measurements of mRNA induction, a form of inducible reporter, as detected with fluorescence intensity signals by Reverse transcription polymerase chain reaction (RT-PCR) and Capillary electrophoresis technology.The assay endpoint ATG_frRXRb_EcoTox2 was analyzed in the positive analysis fitting direction relative to DMSO as the negative control and baseline of activity. Using a type of inducible reporter, measures of mRNA for gain-of-signal activity can be used to understand the reporter gene at the transcription factor-level as they relate to the gene RXRb. Furthermore, this assay endpoint can be referred to as a primary readout, because this assay has produced multiple assay endpoints where this one serves a reporter gene function. […]
Human liver HepG2 cells are transiently transfected with multiple reporter transcription units (MRTUs) in 6-well plates using FuGene 6 reagent (Roche; 3 ml FuGene/1 mg DNA). […] A major difference between the CIS and TRANS system is that in CIS activities of endogenous TFs are measured, whereas the TRANS assay evaluates changes in activities of exogenous, chimeric NR-Gal4 proteins. […] The fragments were purified using Qiaquick PCR columns (Qiagen), analyzed on an ABI 3130xL genetic analyzer (Applied Biosystems) with peak positions identified by using a set of X-rhodamine (ROX)-labeled MapMarker1000 molecular weight standards (BioVentures). […]

SMILES	AC50
O=C(O)C(F)(F)C(F)(F)C(F)(F)C(F)(F)C(F)(F)C(F)(F)C(F)(F)F	30 µM (active)
[Cl][Sn]([c]1ccccc1)([c]1ccccc1)[c]1ccccc1	0.0888 µM (active)
CCCCOCN(C(=O)CCl)c1c(CC)cccc1CC	38.5 µM (active)
